Potency, activity change, negative = inhibition and activity change, negative = cytotoxic data for 20 molecules are collected here from PubChem BioAssay (NCATS).

The nature of assay [1]: P-glycoprotein substrates identified in KB-8-5-11 adenocarcinoma cell line, qHTS therapeutic library screen (AID 1346987). Note: nearly all actives have a fitted effect of over 65% in size. Note: potency is the fitted concentration of half-maximal effect. A digest of the protocol: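 In this qHTS, P-gp-rich KB-8-5-11 cells received library compounds across a concentration range. Viability was quantified by luminescence after 72 h at 37 degree C.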
Assay [2] can be described thus: NS1 protein of Zika virus - qHTS assay to identify small molecule inhibitors in human HEK 293 cells (AID 1347053).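 Note: series mostly up to about 46 µM; plate controls were infected untreated cells for no effect and uninfected cells for full effect; nearly all actives have a fitted effect of over 55% in size.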 A digest of the protocol: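 In this cell-based screen, HEK 293 cultures received compound for one hour before Zika MR766 at MOI = 0.5. NS1 was quantified 24 hours later by TR-FRET, normalized to virus-free wells and infected wells.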
On the technique in general: qHTS replaces the single test concentration by a dilution series.

The nature of assay [3]: qHTS of pediatric cancer cell lines to identify multiple opportunities for drug repurposing: Primary screen for TC32 cells (AID 1347089). Note: % is set by controls: 0 for no effect and ±100 for the full control effect; nearly all actives have a fitted effect of over 60% in size. A digest of the protocol:
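A viability screen of TC32 cells was run over 48 h, with primary MIPE doses spanning 0.78 nM–46 µM and NPC doses 0.59 nM–46 µM. ATP luminescence (CellTiter-Glo) served as the read-out.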

Assay [4] can be described thus: qHTS of pediatric cancer cell lines to identify multiple opportunities for drug repurposing: Primary screen for DAOY cells (AID 1347090).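 Note: series mostly up to about 46 µM; plate controls were DMSO for no effect and bortezomib for full effect; nearly all actives have a fitted effect of over 55% in size.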 A digest of the protocol:
(§1)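 Eight- or eleven-point concentration series, 48 h treatment at 37 degrees C in growth media; readout CellTiter-Glo luminescence. Potency and efficacy were taken from the concentration-response curves.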

Assay [5] can be described thus: qHTS of pediatric cancer cell lines to identify multiple opportunities for drug repurposing: Primary screen for SJ-GBM2 cells (AID 1347091).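 Note: plate controls were DMSO neutral control for no effect and bortezomib for full effect.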 A digest of the protocol:
as §1

Assay [6] in a line: qHTS of pediatric cancer cell lines to identify multiple opportunities for drug repurposing: Primary screen for A673 cells (AID 1347092). Note: % is set by controls: 0 for no effect and ±100 for the full control effect; nearly all actives have a fitted effect of over 45% in size. A digest of the protocol: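 Titration-based qHTS on A673 cells: MIPE compounds spanned 11 points (0.78 nM to 46 µM final), NPC compounds 8 points (0.59 nM to 46 µM final). Viability after 48 h was measured by ATP luminescence.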
The nature of assay [7]: qHTS of pediatric cancer cell lines to identify multiple opportunities for drug repurposing: Primary screen for SK-N-MC cells (AID 1347093).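 Note: series mostly up to about 46 µM; plate controls were DMSO neutral control for no effect and bortezomib for full effect.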 A digest of the protocol:
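Metabolically active cells were quantified by ATP-dependent luminescence (CellTiter-Glo, 15 min at room temperature) following 48 h treatment. Cells had been plated at 500-1,000 per well and settled for 5 h beforehand.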

Assay [8] is described as follows: qHTS of pediatric cancer cell lines to identify multiple opportunities for drug repurposing: Primary screen for BT-37 cells (AID 1347094).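 Note: series mostly up to about 57 µM; plate controls were DMSO for no effect and bortezomib for full effect.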 The essentials:
(§2)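 Readout: CellTiter-Glo luminescence, 48 h treatment. Controls DMSO (neutral) and bortezomib 2.3 µM final (positive). Potency and efficacy taken from primary-screen concentration-response curves.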

Assay [9] in a line: qHTS of pediatric cancer cell lines to identify multiple opportunities for drug repurposing: Primary screen for NB-EBc1 cells (AID 1347095).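 Note: plate controls were DMSO neutral control for no effect and bortezomib for full effect.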 The essentials: as §2
The nature of assay [10]: qHTS of pediatric cancer cell lines to identify multiple opportunities for drug repurposing: Primary screen for U-2 OS cells (AID 1347096).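 Note: plate controls were DMSO wells for no effect and bortezomib positive control wells for full effect; nearly all actives have a fitted effect of over 50% in size.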 The essentials:
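Cells (500-1,000/well) in growth media were settled 5 h at 37 degrees C, then given compounds for 48 h. Viability was read as CellTiter-Glo luminescence. Primary runs used MIPE at 11 points (0.78 nM-46 µM) and NPC at 8 points (0.59 nM-46 µM); follow-ups used 11 points.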

Inconclusive results are not listed. A number with no mark means an inactive call. Active and inactive are the calls of the source. Calls come from the whole dose curve; as a rule, active = well fitted curve in the direction sought with a large enough effect; inconclusive = small, poorly fitted or top-dose-only effect, or another doubt; inactive = no such curve, though single readings can be large; an effect the other way counts as inactive or inconclusive.

Consider `CCC(=O)c1c(O)cc(O)cc1O`, for which the Potency entry in assay [1], in [2], in [3], in [4], in assay [5] and in assay [6] was “inactive” each time. Further, the Potency entry in [7], in assay [8], in assay [9] and in [10] was “inactive” in each case.

Turning to `Cc1c(C(N)=O)cc([N+](=O)[O-])cc1[N+](=O)[O-]`, the Potency entry in [1], in assay [2], in assay [3], in [4], in assay [5] and in [6] was “inactive” each time. Besides, the Potency entry in assay [7], in assay [8], in assay [9] and in [10] was “inactive” each time.

Turning to `O=c1[nH]c(=O)n([C@H]2CCCO2)cc1F`, the Potency entry in assay [1], in assay [2], in [3], in assay [4], in [5] and in assay [6] was “inactive” throughout. The Potency entry in [7], in assay [8], in assay [9] and in [10] was “inactive” in each case.

Turning to `CN1[C@@H]2CC[C@H]1CC(OC(=O)c1c[nH]c3ccccc13)C2` (stereo not given in full), the Potency entry in assay [1], in assay [2], in [3], in [4], in [5] and in assay [6] was “inactive” in each case. The Potency result in assay [7], in assay [8], in assay [9] and in [10] was “inactive” each time.

On to `NC(CS)C(=O)O` (stereo not given), for which the Potency result in [1], in assay [2], in assay [3], in [4], in assay [5] and in assay [6] was “inactive” each time. For the same molecule, the Potency result in assay [7], in assay [8], in [9] and in assay [10] was “inactive” throughout.

As to `CN(C)CCOc1ccccc1Cc1ccccc1`, the Potency result in [1], in assay [2], in assay [3], in assay [4], in [5] and in [6] was “inactive” each time. Moreover, the Potency result in assay [7], in [8], in assay [9] and in assay [10] was “inactive” in each case.

Turning to `COc1cc(-c2ccc(=O)[nH]n2)ccc1OC(F)F`, the Potency in assay [1] was 116 nM (active). Besides, the Potency entry in assay [2], in assay [3], in assay [4], in assay [5], in [6] and in assay [7] was “inactive” in each case. Further, the Potency entry in [8], in assay [9] and in assay [10] was “inactive” in each case.

As for `CC1(C)OC[C@@H](COC(=O)CCc2ccc(OC[C@@H](O)CNCCNC(=O)N3CCOCC3)cc2)O1`, the Potency entry in [1], in assay [2], in [3], in [4], in [5] and in [6] was “inactive” each time. Besides, the Potency result in assay [7], in [8], in [9] and in assay [10] was “inactive” in each case.

Take `Cc1cc2c(cc1CC(=O)c1sccc1S(=O)(=O)Nc1onc(C)c1Cl)OCO2`: the Potency entry in assay [1], in assay [2], in assay [3], in assay [4], in [5] and in assay [6] was “inactive” in each case. Moreover, the Potency result in assay [7], in [8], in [9] and in assay [10] was “inactive” in each case.

In the case of `Cc1nc2n(c(=O)c1CCN1CCC(c3noc4cc(F)ccc34)CC1)CCC[C@H]2O`, the Potency entry in assay [1], in assay [2], in assay [3], in assay [4], in assay [5] and in [6] was “inactive” each time. Also, the Potency entry in assay [7], in assay [8], in assay [9] and in assay [10] was “inactive” throughout.

As to `CN1CCC[C@@H]1c1cccnc1`, the Potency result in [1], in assay [2], in assay [3], in [4], in assay [5] and in assay [6] was “inactive” throughout. For the same molecule, the Potency result in [7], in assay [8], in assay [9] and in [10] was “inactive” each time.

For `Cc1onc(-c2c(Cl)cccc2Cl)c1C(=O)N[C@@H]1C(=O)N2[C@@H]1SC(C)(C)[C@@H]2C(=O)O`, the Potency entry in [1], in assay [2], in assay [3], in [4], in [5] and in assay [6] was “inactive” throughout. For the same molecule, the Potency result in [7], in assay [8], in [9] and in assay [10] was “inactive” throughout.

For the molecule `CN(C)CC/C=C1/c2ccccc2COc2ccc(CC(=O)O)cc21`, the Potency entry in assay [1], in [2], in assay [3], in assay [4], in assay [5] and in assay [6] was “inactive” in each case. Also, the Potency result in [7], in [8], in [9] and in assay [10] was “inactive” each time.

`CNC(=O)CN(CCN(CCN(CC(=O)[O-])CC(=O)NC)CC(=O)[O-])CC(=O)[O-].O.[Gd+3]`: the Potency result in assay [1], in assay [2], in [3], in assay [4], in [5] and in [6] was “inactive” in each case. Also, the Potency entry in [7], in assay [8], in assay [9] and in assay [10] was “inactive” throughout.

For the molecule `CCCCCCCCCCCCCCCCCC(=O)OCC(O)CO` (stereo not given), the Potency result in assay [1], in assay [2], in assay [3], in [4], in assay [5] and in assay [6] was “inactive” throughout. Also, the Potency entry in assay [7], in assay [8], in [9] and in assay [10] was “inactive” in each case.

Regarding `Cc1ccc(C(=O)C(C)CN2CCCCC2)cc1` (stereo not given), the Potency result in assay [1], in assay [2], in assay [3], in assay [4], in assay [5] and in [6] was “inactive” each time. Besides, the Potency entry in assay [7], in assay [8], in [9] and in assay [10] was “inactive” each time.

On to `CN=C(NC#N)NCCSCc1csc(N=C(N)N)n1`, for which the Potency result in [1], in assay [2], in assay [3], in assay [4], in assay [5] and in assay [6] was “inactive” throughout. In addition, the Potency result in assay [7], in assay [8], in assay [9] and in assay [10] was “inactive” in each case.

In the case of `CC1(C)O[C@@H]2C[C@H]3[C@@H]4CCC5=CC(=O)CC[C@]5(C)[C@@]4(F)[C@@H](O)C[C@]3(C)[C@]2(C(=O)CCl)O1`, the Potency result in assay [1], in [2], in [3], in assay [4], in [5] and in [6] was “inactive” each time. The Potency entry in [7], in [8], in assay [9] and in assay [10] was “inactive” throughout.

`CCn1cc(C(=O)O)c(=O)c2cnc(N3CCCC3)nc21`: the Potency entry in assay [1] was “inactive”. In addition, the activity change, negative = inhibition in assay [2] was -25.1% [at 9.2 µM]. Moreover, the activity change, negative = cytotoxic was 4.83% [at 9.17 µM] in assay [3]; -3.72% [at 9.22 µM] in [4]; -2.71% [at 9.22 µM] in assay [5]; -17.7% [at 9.22 µM] in assay [6]; -9.99% [at 9.22 µM] in assay [7]; 0.276% [at 11.5 µM] in [8]. The activity change, negative = cytotoxic was -3.37% [at 9.22 µM] in assay [9] and 4.46% [at 9.22 µM] in assay [10].

On to `NC[C@H]1O[C@H](O[C@H]2[C@H](O)[C@@H](O[C@H]3O[C@H](CO)[C@@H](O)[C@H](N)[C@H]3O)[C@H](N)C[C@@H]2N)[C@H](N)[C@@H](O)[C@@H]1O`, for which the Potency result in [1], in [2], in assay [3], in assay [4], in assay [5] and in [6] was “inactive” each time. Besides, the Potency entry in assay [7], in assay [8], in assay [9] and in [10] was “inactive” throughout.
